Experimental data: ChEMBL document CHEMBL4888484, “Replenishing the malaria drug discovery pipeline: Screening and hit evaluation of the MMV Hit Generation Library 1 (HGL1) against asexual blood stage Plasmodium falciparum ,using a nano luciferase reporter read-out” (2022)
Among all 4,800 compounds or so, about 410 (8.5%) showed an effect of 50% or more. For the sample, strong results were picked, then their nearest neighbours and some compounds at random.

system: Plasmodium falciparum; assay: Confirmatory screen in NF54 pLDH assay, in single point, at 2uM, 72h; type: functional, Erythrocyte; details: timepoint 72 hour

Compound | % Inhibition [%]
Cc1cnn(CC(=O)N2CCC[C@@H]2CCc2ncc(C)n2CC2CC2)c1 | -20
Nc1nc2c(s1)CN(CCc1ccccc1)CC2 | 41
COc1ccc(NC(=O)CN2N=C(C(=O)Nc3ccccc3)CCC2=O)cc1 | -2
CCOc1cc([C@H]2Nc3ccccc3C(=O)N2c2ccccc2)ccc1OCc1ccc(F)cc1 | -4
c1ccc(-c2cn(-c3ccccc3)c3ncnc(N4CCCC4)c23)cc1 | 13
Cc1nn(-c2ncc(C(F)(F)F)cc2Cl)c(=O)n1-c1ccc(OCc2ccccc2)cc1 | -12
CC(C)c1nnc(CNc2ccc(C#N)cc2)o1 | 8
Cc1nsc2ncc(C(=O)N3CCC(C)CC3)c(N3CCC(C(=O)Nc4cc(F)ccc4F)CC3)c12 | 44
COc1ccc(C)cc1NC(=O)[C@H]1CCCN(c2cn[nH]c(=O)c2)C1 | -8
COc1cc(C)sc1C(=O)NCc1csc(=O)[nH]1 | -7
Cc1ccc(C(=O)C[n+]2cc(-c3ccc(-c4ccccc4)cc3)n(C)c2N)cc1 | 4
COC(C)(C)c1nc(Cn2cnc3ccccc32)no1 | 6
CN1CCN(c2nc(O)c3c(n2)NC(=O)C[C@H]3c2c(F)cccc2Cl)CC1 | -6
Nc1cc(F)c(Br)cc1Cl | 7
O=C(NC1CCCC1)N1CCN(S(=O)(=O)c2cccc(F)c2)CC1 | 2
Cc1cc(CS(=O)(=O)NCCOc2ccc(Cl)cc2)on1 | 2
CCNC(=O)c1ccc(-c2nc(CS(=O)(=O)c3ccccc3)c(C)o2)cc1 | -10
Cc1cc(CNC(=O)c2csc(=O)[nH]2)n(C)n1 | 12
Cc1cc2nc(C(=O)NC3CCN(Cc4ccccc4)CC3)c(=O)n(C)c2cc1C | -6
CCn1c(=O)c(N2CCC[C@H](C(=O)NCc3ccccc3OC)C2)nc2cccnc21 | -3
COc1cccc(-c2cc3c(N4CCC(C(=O)NC[C@H]5CCCO5)CC4)nccn3n2)c1 | 5
COc1ccc(-[n+]2c(-c3ccc(-c4ccccc4)cc3)cn3c2COCC3)cc1 | 60
Fc1ccc(-c2cc3c(N4CCCCC4)nccn3n2)cc1 | 12
COc1ccc(NC(=O)[C@@H](c2cc(OC)c(OC)c(OC)c2)N(Cc2ccccc2)C(=O)Cn2nnc3ccccc32)cc1 | -15
N#Cc1cccc(-c2c[nH]c(CNc3nc4cc(C(F)(F)F)ccc4s3)n2)c1 | 7
CC(C)NC(=O)N(C)Cc1ccc(F)cc1 | 8
COc1cc(OC)cc(C(=O)Nc2ccc3nc(N4CCC(C)CC4)cc(C)c3c2)c1 | 40
Fc1ccc(C2=C[C@@H](c3ccc(Cl)cc3)N3N=C(c4ccc(Cl)cc4)NC3=N2)cc1 | 97
